Assay results reported in PubChem BioAssay (NCI).
The panel holds about 83,000 compounds, 20% with a hit somewhere; the sample as a whole holds those more often.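 Values shown are percent growth following 48 h exposure of cells in 96-well plates to a single concentration of compound; below 10 was considered active.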 Unmarked numbers belong to inactive results. Calls of active or inactive are those of the source.

Assays:
Assay in all cases: NCI-60 one-dose screen, 48 h (100 = growth as untreated, 0 = no growth, -100 = all killed)
Settings in all cases: 10 µM unless noted
RPMI-8226 leukemia = test system: RPMI-8226 leukemia
OVCAR-8 ovarian = test system: OVCAR-8 ovarian
OVCAR-5 ovarian = test system: OVCAR-5 ovarian
OVCAR-4 ovarian = test system: OVCAR-4 ovarian
IGROV1 ovarian = test system: IGROV1 ovarian
OVCAR-3 ovarian = test system: OVCAR-3 ovarian
HS 578T breast = test system: HS 578T breast
NCI/ADR-RES ovarian = test system: NCI/ADR-RES ovarian
T-47D breast = test system: T-47D breast
SK-OV-3 ovarian = test system: SK-OV-3 ovarian

Structure (SMILES) | growth (RPMI-8226 leukemia) | growth (OVCAR-8 ovarian) | growth (OVCAR-5 ovarian) | growth (OVCAR-4 ovarian) | growth (IGROV1 ovarian) | growth (OVCAR-3 ovarian) | growth (HS 578T breast) | growth (NCI/ADR-RES ovarian) | growth (T-47D breast) | growth (SK-OV-3 ovarian)
O=C(CCc1nnc2sc(-c3ccc(Cl)cc3Cl)nn12)c1nc2ncccc2[nH]1 | -2.08% (active) | 0.0907% (active) | -49.3% (active) | -37.7% (active) | -14.8% (active) | -68.7% (active) | 0.818% (active) | -3.89% (active) | -26.3% (active) | 
Cn1cc(-c2ccc3ncc(-c4ccc(CC(=O)Nc5cc(C(C)(C)C)no5)cc4)nc3c2)cn1 | 32.3% | 37% | 74.6% | 31.9% | 19.3% | 49.3% | 25.9% | 43.7% | 25.5% | 
CNCCNc1nc2ccccc2c2c(=O)c3cc(F)ccc3sc12 | -3.62% (active) | 17.3% | 86.4% | 49.1% | 37.6% | 40.4% | 56.9% | 62.4% | -13.4% (active) | 
O=C(N=Nc1c(O)[nH]c2ccccc12)c1oc2ccccc2c1CN1CCN(c2ccccc2)CC1 | 7.75% (active) | 6.9% (active) | 3.76% (active) | -79% (active) | -5.86% (active) | -69.9% (active) | 27.3% | -34.9% (active) | -17.7% (active) | 
COc1ccc2occ(C3=C(c4c[nH]c5ccccc45)C(=O)NC3=O)c2c1 | 53% | 63.9% | 68.6% | -24.3% (active) | 41.5% | 26.8% | 33.9% | 20.5% | 57% | 
CCN1C(=O)N(c2ccccc2)C2NN=c3s/c(=C4\C(=O)N(C(C)C)c5ccccc54)c(=O)n3C21 (centres undefined) | 32% | 31.6% | 45.3% | 45.8% | 28.5% | 1.06% (active) | 24.6% | 15.7% | 53.8% | 
COc1ccc2sc3c(NCCCN)nc4ccccc4c3c(=O)c2c1 | -6.79% (active) | 0.199% (active) | 82.8% | 34.5% | 58.6% | -22.4% (active) | 70.9% | 68.3% | -32.6% (active) | 
COc1cccc2c(=O)c3c(sc12)c(NCCCNCCO)nc1ccccc13 | 29.1% | 49.8% | 77.8% | 42.4% | 26.2% | 54.6% | 35.9% | 60.6% | 72.1% | 
Cc1cc2c(c(C)c1Cl)C(=O)/C(=C/c1ccco1)O2 | 87% | 102% | 114% | 63.3% | 59.2% | 104% | 98.8% | 104% | 47.5% | 
Cc1cc2c(c(C)c1Cl)C(=O)/C(=C/c1cccc([N+](=O)[O-])c1)O2 | 108% | 94.4% | 100% | 86.5% | 96.6% | 107% | 95.8% | 101% | 98.4% | 
COc1ccc(C)c2sc(N(Cc3cccnc3)C(=O)c3ccc(C#N)cc3)nc12 | 8.4% (active) | -10.5% (active) | 24.3% | 14.3% | -14.3% (active) | 15.1% | -1.42% (active) | 9.32% (active) | -0.727% (active) | 
O=C(Nc1ccc(Cl)cc1)N1CCN(c2ccc3nncn3n2)CC1 | -20.9% (active) | 30.5% | 87.2% |  | 72.3% | -7.82% (active) | -40.7% (active) | 63.2% | -54.9% (active) | -3.29% (active)
COc1cc(-c2c3c(c(Br)n2Cc2ccccc2)-c2nc(N)sc2CC3)cc(OC)c1OC | 71.9% | 89.2% | 107% |  | 110% | 95.6% | 80% | 87.4% | 63.8% | 107%
COc1ccc(C(=O)Nc2ccc3nc(N4CCCCC4)cc(C)c3c2)cc1OC | 61.8% | 94.1% | 89.1% |  |  | 59.1% | 77.9% | 98.3% | 94.8% | 114%
O=C(Nc1ccccc1O)c1ccc(-c2ccc(Cl)cc2Cl)o1 | 74.1% | 94.3% | 99.2% |  | 88.3% | 85.6% | 93.8% | 90.3% | 77.2% | 94.5%
N#C/C(=C1\SC(=O)CN1c1ccccc1)c1nc2ccccc2s1 | 83.7% | 94.9% | 103% |  |  | 87% | 94.3% | 89.2% |  | 99.1%

Structure (SMILES) | growth (RPMI-8226 leukemia) | growth (OVCAR-8 ovarian) | growth (OVCAR-5 ovarian) | growth (OVCAR-4 ovarian) | growth (IGROV1 ovarian) | growth (OVCAR-3 ovarian) | growth (HS 578T breast) | growth (NCI/ADR-RES ovarian) | growth (T-47D breast) | growth (SK-OV-3 ovarian)
COc1cccc(-c2nn(C)c3sc(C(=O)NCCN4CCN(c5ccccc5F)CC4)cc23)c1 | -18.3% (active) | 88% | 88.4% |  | 65.2% | 64.9% | 63% | 84.9% | 57.4% | 88.7%
O=C(Nc1ccccc1O)c1ccc(Oc2cccc(C(=O)Nc3ccccc3O)c2)cc1 | 8.97% (active) | 16.7% | 50.7% |  | 18.6% | 27.3% | 40.6% | 5.02% (active) | 26.1% | 26.6%
Cc1ccccc1CNC(=O)C1CN(c2ccc(Cl)cc2)N(c2ccc(Cl)cc2)C1=O (centres undefined) | 65% | 87.9% | 91.8% | 84.1% | 89.7% | 81.1% |  | 84.3% | 71.6% | 
COC(=O)c1ccc(NC(=O)CSc2nc3ccccc3c(=O)n2-c2ccccc2)cc1 | 89.4% | 101% | 94.7% | 90.6% | 90.9% | 92.6% |  | 104% | 92.1% | 
O=c1oc2ccc(Br)cc2c(=O)n1-c1ccc(Br)cc1F | -13.8% (active) | 12.3% | 18.8% | 10.4% | 9.59% (active) | 8.18% (active) |  | 2.87% (active) | -1.51% (active) | 
COc1ccc(CCN2CCC(CN(C)Cc3cnn(-c4ccccc4)c3)CC2)cc1 | 15.6% | 15.3% | 57.4% |  | 28.9% | 37.4% | 67.1% | 12% | 36.4% | 39.2%
C=C(C)CCC(C)N1CCC(N2CCC(C(=O)NCCc3ccccc3)CC2)CC1 (centres undefined) | 4.75% (active) | 75.6% | 92.2% |  | 69.5% | -15.2% (active) | 56.6% | 59.9% | 60.9% | 52.9%
CC1CCCCN1CCCNC(=O)c1ccc2c(c1)sc1nc(-c3ccc(F)cc3)cn12 (centres undefined) | 86% | 105% | 100% |  | 93.8% | 105% | 98.5% | 87.6% | 93.4% | 99.7%
FC(F)(F)c1cccc(CNC2CCN(CCc3ccccc3)CC2)c1 | -10.3% (active) | 79.5% | 84.6% |  | 61.9% | 64.7% | 88.1% | 65.2% | 86.7% | 81.2%
Cn1c(/C=C(\C#N)c2cccc(C(F)(F)F)c2)nc2c(N3CCOCC3)nc(Cl)nc21 | -23.4% (active) | 7.88% (active) | -53.7% (active) | -56.4% (active) | -27.7% (active) | -85% (active) |  | 20.1% | -36.6% (active) | 
CCn1c(SCC(=O)Nc2cc(C(F)(F)F)ccc2Cl)nc2ccccc2c1=O | 14.2% | 60.9% | 78.3% |  | 34.2% | 52.4% | 43.8% | 47.3% | 50.6% | 76.5%
CNCCNc1nc2ccccc2c2c(=O)c3cccc(C)c3sc12 | -30.5% (active) | 37.4% | 55.3% | 29.4% | 18.1% | 47.7% |  | 44.6% | 49.3% | 
N#C/C(=C\c1c(-c2ccccc2)[nH]c2ccccc12)C(=O)c1ccccc1 | -0.917% (active) | 46.9% | 70.5% | 68.9% |  | -7.05% (active) | 16% | 6.15% (active) | 39% | 
COc1ccccc1CNC(=O)C1c2ccccc2C(=O)N(CC(C)C)C1c1cccs1 (centres undefined) | 2.15% (active) | 50.5% | 84.2% |  | 71.8% | 58% |  | 71.4% | 42.5% | 106%
CCCC(c1nnnn1C1CCCCC1)N1CCN(C(=O)c2ccco2)CC1 (centres undefined) | 28.9% | 86.4% | 89.4% |  | 69.2% | 25.2% | 60.7% | 46.1% | 92.9% | 79.5%
